BAZ2B inh: inhibitors of human BAZ2B bromodomain. Q9UIF8. AlphaScreen BAZ2B-H3K14Ac peptide displacement. Potency, µM (doses to about 114 µM), for the others: top-dose activity change, negative = inhibition, usual class: inhibitors. 360,000 compounds, 4.4% hits; note: % is set by controls: 0 for no effect and ±100 for the full control effect; nearly all actives have a fitted effect of over 60% in size
Target sequence (Q9UIF8 whole entry, looked up): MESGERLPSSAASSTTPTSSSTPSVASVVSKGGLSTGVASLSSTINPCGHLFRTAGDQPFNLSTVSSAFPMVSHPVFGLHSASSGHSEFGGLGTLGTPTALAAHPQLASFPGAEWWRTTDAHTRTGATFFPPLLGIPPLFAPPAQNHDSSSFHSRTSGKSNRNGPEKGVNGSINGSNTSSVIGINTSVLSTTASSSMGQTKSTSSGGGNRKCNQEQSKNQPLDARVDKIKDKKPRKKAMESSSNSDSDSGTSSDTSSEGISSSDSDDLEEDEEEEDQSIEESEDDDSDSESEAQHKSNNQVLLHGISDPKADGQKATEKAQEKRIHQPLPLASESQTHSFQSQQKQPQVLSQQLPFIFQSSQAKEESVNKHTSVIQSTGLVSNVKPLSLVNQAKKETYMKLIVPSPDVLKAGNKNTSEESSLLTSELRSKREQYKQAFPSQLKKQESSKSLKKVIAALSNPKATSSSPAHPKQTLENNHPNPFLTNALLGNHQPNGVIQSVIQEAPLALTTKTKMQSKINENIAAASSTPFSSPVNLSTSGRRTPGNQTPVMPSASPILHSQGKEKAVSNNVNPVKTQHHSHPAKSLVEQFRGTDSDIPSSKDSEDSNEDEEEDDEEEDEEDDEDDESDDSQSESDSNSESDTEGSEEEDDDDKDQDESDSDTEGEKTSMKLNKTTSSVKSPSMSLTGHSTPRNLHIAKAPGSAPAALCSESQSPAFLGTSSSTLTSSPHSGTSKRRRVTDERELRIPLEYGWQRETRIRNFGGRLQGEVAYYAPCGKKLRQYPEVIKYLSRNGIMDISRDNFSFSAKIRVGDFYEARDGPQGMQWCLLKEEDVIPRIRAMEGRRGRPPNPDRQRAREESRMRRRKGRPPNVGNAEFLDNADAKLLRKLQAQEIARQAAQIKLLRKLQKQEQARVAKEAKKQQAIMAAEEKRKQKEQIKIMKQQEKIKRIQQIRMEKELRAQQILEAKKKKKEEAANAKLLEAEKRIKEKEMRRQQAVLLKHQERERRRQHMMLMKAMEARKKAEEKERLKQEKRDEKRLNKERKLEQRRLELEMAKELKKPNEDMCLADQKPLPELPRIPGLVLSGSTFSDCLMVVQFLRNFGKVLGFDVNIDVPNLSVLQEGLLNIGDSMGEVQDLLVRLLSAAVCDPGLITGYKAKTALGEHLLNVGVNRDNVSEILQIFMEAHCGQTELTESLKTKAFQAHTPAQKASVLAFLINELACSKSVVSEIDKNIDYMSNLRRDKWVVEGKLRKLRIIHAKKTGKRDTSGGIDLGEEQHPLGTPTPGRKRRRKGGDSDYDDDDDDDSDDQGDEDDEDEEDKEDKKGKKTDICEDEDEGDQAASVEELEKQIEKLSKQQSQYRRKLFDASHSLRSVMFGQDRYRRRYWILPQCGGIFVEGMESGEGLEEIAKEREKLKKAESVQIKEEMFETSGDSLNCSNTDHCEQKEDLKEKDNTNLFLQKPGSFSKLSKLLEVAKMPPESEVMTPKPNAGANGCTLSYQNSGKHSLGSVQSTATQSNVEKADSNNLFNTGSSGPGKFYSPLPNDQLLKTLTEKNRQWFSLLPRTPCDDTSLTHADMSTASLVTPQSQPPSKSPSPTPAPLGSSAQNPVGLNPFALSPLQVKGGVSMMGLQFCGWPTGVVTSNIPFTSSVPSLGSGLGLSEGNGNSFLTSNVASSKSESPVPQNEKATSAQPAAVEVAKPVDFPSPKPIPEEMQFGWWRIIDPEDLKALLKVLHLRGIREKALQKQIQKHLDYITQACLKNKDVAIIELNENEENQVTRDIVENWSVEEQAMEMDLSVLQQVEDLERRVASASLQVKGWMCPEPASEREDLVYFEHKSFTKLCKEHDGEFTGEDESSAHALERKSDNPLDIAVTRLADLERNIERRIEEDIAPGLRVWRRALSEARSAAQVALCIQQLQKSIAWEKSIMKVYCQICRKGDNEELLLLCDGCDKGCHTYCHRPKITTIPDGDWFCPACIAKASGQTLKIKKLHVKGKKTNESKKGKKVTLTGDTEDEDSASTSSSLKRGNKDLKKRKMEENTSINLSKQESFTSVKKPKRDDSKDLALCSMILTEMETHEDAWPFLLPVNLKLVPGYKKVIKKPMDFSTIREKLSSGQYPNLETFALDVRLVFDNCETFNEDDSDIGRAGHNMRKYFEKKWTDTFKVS
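AlphaScreen displacement: compounds (up to 110uM) incubated 30 min at room temperature with a preformed 50 nM BAZ2B/50 nM biotinylated H3K14Ac peptide complex in PBS pH 7.4 with Tween-20. Donor and acceptor beads at 10 ug/mL final added, 20 min light-protected before reading.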
JMJD2A Tudor inh: inhibitors of human JMJD2A Tudor domain. 390,000 compounds, 4.4% hits. Potency, µM (doses to about 114 µM), for inactives: at the top dose activity change, negative = inhibition, most hits filed as inhibitors. O75164. AlphaScreen JMJD2A-Tudor / H3K4me3 peptide binding; note: % is set by controls: 0 for no effect and ±100 for the full control effect; nearly all actives have a fitted effect of over 50% in size
HP1b binding inh: blocks HP1-beta chromodomain binding to methylated histone tails; P83916; AlphaScreen HP1-beta / biotin-H3K9me3 peptide binding; Potency, µM (doses to about 114 µM), for the others: at the highest dose activity change, negative = inhibition, most hits filed as inhibitors; 390,000 compounds, 0.56% hits; note: nearly all actives have a fitted effect of over 70% in size
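AlphaScreen: HP1-beta (50 nM) preformed 30 min with biotin-H3(1-18)K9me3 peptide (50 nM) in PBS pH 7.4, 0.01% Tween-20. Compound added for 30 min at RT, then streptavidin donor/nickel chelate acceptor beads (10 ug/mL) for 30 min.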
PLK1 PBD block: inhibitors of human PLK1 polo-box domain binding; P53350; Plk1 PBD binding of FITC phosphopeptide, fluorescence polarization; Potency, µM, for the others: max response, negative = inhibition, hits mostly inhibitors; 360,000 compounds, 2.8% hits; AID 720504; note: series mostly up to about 57 µM; % is set by controls: 0 for no effect and ±100 for the full control effect; nearly all actives have a fitted effect of over 65% in size
Sfp PPTase inh: blocks B. subtilis Sfp PPTase activity; Q9F4F7; Biochemical Sfp PPTase activity, qHTS; Potency, µM, inactives show largest response in the series, negative = inhibition, usual class: inhibitors; 310,000 compounds, 3.5% hits; AID 1490;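 note: the enzyme is Sfp with the accession as filed and its product quenches rhodamine fluorescence; 0% = enzyme reaction without inhibitor and -100% = no enzyme wells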
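Fluorescence-quenching assay: 15 nM Sfp-PPTase preincubated 15 min at room temperature with compound, then 5 uM rhodamine-CoA and 12.5 uM BHQ-2-labelled YbbR peptide added. Fluorescence (ex 525/em 598 nm) read at start and after 30 min; difference gives rate.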
G9a inh: G9a (human) methyltransferase inhibition | Potency, µM (highest dose often 102 µM), without a hit: at the highest dose activity, negative = inhibition, actives largely listed as inhibitors | Q96KQ7 | 350,000 compounds, 8.8% hits | G9a H3K9 monomethylation, AlphaScreen, 2 h | AID 504332; note: % is set by controls: 0 for no effect and ±100 for the full control effect; nearly all actives have a fitted effect of over 75% in size
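Step 1: enzyme (final 20 nM) with compound, 15 min RT. Step 2: substrate peptide 500 nM and SAM 20 uM, 2 h RT. Step 3: anti-H3K9me1 antibody and AlphaScreen beads, 10 min, then plate read.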
Starred values were filed as active, the others as inactive; ? = inconclusive; nt = not tested or not shown; [ ] = another dose, or the depositor's remark. Most compounds without a hit are left out; they make up all but 12% or so of the library. Calls come from the whole dose curve; as a rule, active = well fitted curve in the direction sought with a large enough effect; inconclusive = small, poorly fitted or top-dose-only effect, or another doubt; inactive = no such curve, though single readings can be large; an effect the other way counts as inactive or inconclusive. Potency is the fitted concentration of half-maximal effect.

SMILES | BAZ2B inh | JMJD2A Tudor inh | HP1b binding inh | PLK1 PBD block | Sfp PPTase inh | G9a inh
Cc1ccc(NC(=O)CCC(=O)NNC(=O)/C=C/C(=O)O)c(C)c1 | -36.2% | ? | 20.8% | -6.3% | -8.9% | 10µM*
O=C(O)c1nc(-c2ccccc2)n(-c2ccccc2)n1 | 0.0% | -13.2% | 28.9% | 0.9% | 7.7% | ?
Cc1cnc(CNc2cc(-c3ccoc3)ncn2)cn1 | nt | nt | nt | nt | 28.2µM* | nt
Nc1ncc(Br)cc1N=Cc1ccccc1 | -5.1% | -20.3% | 16.8% | -5.7% | 79.4µM* | ?
CCOc1ccc2nc(/N=C/c3c(C)[nH]n(-c4ccccc4)c3=O)sc2c1 | 0.1% | -14.5% | ? | -12.7% | 10µM* | 25.1µM*
CCn1c2ccccc2c2cc(NC(=O)CSc3nccc(=O)[nH]3)ccc21 | -36.8% | -27.0% | 6.8% | -14.2% | 13.4% | 35.5µM*
O=C(Nc1ccnn1C1CCN(C2CCCCC2)CC1)c1ccccc1 | 3.1% | 2.7% | 1.6% | -18.2% | 6.9% | 18.0%
Cc1cccc(NC(=S)NNC(=O)c2nn(C)cc2Cl)c1 | 3.0%[57.1 µM] | -29.1% | 19.6% | -12.5% | 9.7% | 35.5µM*
Cc1ccc(N=Cc2nc(-c3ccco3)oc2O)cc1 | nt | ? | -10.7% | -2.0% | 8.6% | 0.7%[59 µM]
Cc1onc(-c2ccccc2)c1C(=O)NC(=S)NNC(=O)c1ccc(O)cc1O | 22.4µM* | 79.4µM* | -15.3% | ? | 23.1% | ?
Cc1cc(C(=O)Nc2sc3c(c2C#N)CCCC3)no1 | 9.9% | -19.2% | -18.3% | 26.7µM* | 20µM* | 7.08µM*
CC(NC(=O)CN(C)CC(=O)Nc1ccccc1Br)c1ccccc1 (stereo not given) | 31.6µM* | 28.2µM* | -6.2% | -6.0% | nt | -120.7%[12.7 µM]
CCOC(=O)c1c(C)nn(-c2ccc(NC(=O)/C=C/C(=O)O)cc2)c1C | -4.8% | -6.2% | 52.4% | 2.9% | -7.2% | ?
CC(=O)c1ccc(NC(=O)Nc2sc3nc4n(c(=O)c3c2C)CCC(C)CC4)cc1 (stereo not given) | -14.7% | -21.1% | 21.3% | nt | nt | -35.2%[59 µM]
CS(=O)(=O)N1CCC2(CCN(C(=O)Nc3cccc(C#N)c3)CC2)CC1 | nt | nt | nt | nt | 1.4% | 1.5%[12.7 µM]
O=C(c1ccco1)N1CCC[C@@]2(CCN(c3ccccn3)C2)C1 | nt | nt | nt | nt | 6.4% | -13.4%[12.7 µM]
CN(CC(=O)Nc1ccccc1Br)CC(=O)NC(c1ccccc1)c1ccccc1 | ? | -18.7% | 3.1% | -6.8% | nt | -23.2%
O=C(NCc1ccco1)C1CCN(Cc2ccc(F)cc2)CC1 | 50.1µM* | 50.1µM* | ? | -7.5% | 1.1% | 31.6µM*
CC(C)c1ccc(N2C(=O)N(Cc3ccccc3Cl)c3ccccc3S2(=O)=O)cc1 | -9.5% | -3.3% | 60.3% | nt | nt | 2.3%[59 µM]
CC(C)CCn1c(=S)[nH]c2ncccc2c1=O | 4.7% | ? | 41.5% | -4.0% | 15.2% | 12.0%
COCCSc1ccccc1C(=O)Nc1ccc2c(c1)OCO2 | -13.0% | 3.0% | 42.1% | 6.0% | ? | nt
CCN(CCNC(=O)C1CCN(Cc2nc(-c3ccc(Cl)cc3)oc2C)CC1)c1ccccc1 | 14.1µM* | 50.1µM* | ? | -0.9% | ? | ?
COc1cc(C=C2CN(C)C(=O)C2=O)ccc1O | nt | nt | nt | -3.8% | nt | nt
CCC(C)NCCOc1ccc(C)cc1[N+](=O)[O-] (stereo not given) | 39.8µM* | 0.794µM* | ? | 32.9% | -17.5% | 11.2µM*
CC1CN(c2oc(-c3cccs3)nc2C#N)CC(C)O1 (stereo not given) | -0.2% | -26.2% | 8.9% | -9.2% | -0.2% | -5.3%[59 µM]
SMILES | BAZ2B inh | JMJD2A Tudor inh | HP1b binding inh | PLK1 PBD block | Sfp PPTase inh | G9a inh
CC[C@H](C)[C@H](NC(=O)OCc1ccccc1)C(=O)OCC(=O)N1CCN(c2ccc(OC)cc2)CC1 | nt | ? | -11.1% | 2.9% | nt | nt
CCN(CC)c1ccc(NC(=O)c2c(C)nn(-c3ccc(F)cc3)c2-n2cccc2)c(C)c1 | 35.5µM* | 31.6µM* | -21.2% | nt | nt | 3.16µM*
CCOc1ccc(C2C=C(c3cccc(OC)c3)Nc3nnnn32)cc1 (stereo not given) | -11.3% | -11.2% | 5.6% | nt | nt | 6.5%[59 µM]
Cc1c(NC(=S)NC(NC(=O)CC(C)C)C(Cl)(Cl)Cl)c(=O)n(-c2ccccc2)n1C (stereo not given) | 7.7% | ? | 27.9% | 0.8% | 9.9% | ?
COc1ccc(-c2n[nH]c(=S)n2-c2ccccc2C)cc1 | 3.1% | ? | -18.4% | ? | ? | 4.47µM*
O=S(=O)(c1ccccc1F)N1CCN(c2nc(-c3cccs3)nc3ccccc23)CC1 | nt | -8.2% | 21.1% | nt | nt | nt
Cc1ccc(N/C(=N/S(=O)(=O)c2cccs2)c2ccccc2)c(C)c1 | -0.8% | -6.2% | 37.7% | 2.0% | 4.1% | 9.1%
CC1(c2ccccc2)NC(=O)N(CC(=O)N2CCN(S(=O)(=O)c3ccccc3[N+](=O)[O-])CC2)C1=O (stereo not given) | -0.4% | -22.9% | 2.2% | -12.9% | 14.3% | 28.4%
CC(C)c1cc(Cn2c3ccccc3c(=O)n2C(C)CBr)on1 (stereo not given) | nt | nt | nt | -8.2% | nt | nt
Cc1ccccc1N(CC(=O)NC1CCCCC1)C(=O)CNC(=O)c1cccs1 | 25.8% | 1.0% | -1.5% | 2.8% | 9.8% | 7.6%
COC(=O)[C@@]1(Cc2ccc(F)cc2)[C@H]2c3cc(C(=O)N4CCCC4)n(Cc4ccc(C(F)(F)F)nc4)c3C[C@H]2CN1C(=O)c1ccccc1 | ? | ? | 4.6% | -9.2% | -2.5% | 50.1µM*
COc1cc(/C=N/Nc2nc(C)cc(=O)[nH]2)ccc1O | -3.2% | 3.3% | 44.7% | 3.6% | -18.6% | 28.9%[0.501 µM]
O=Nc1c(O)ccc2cc(S(=O)(=O)O)ccc12 | nt | 2.82µM* | 9.0% | -16.5% | nt | nt
COc1cc(/C=C2/C(=N)N3N=C(C)SC3=NC2=O)ccc1OS(=O)(=O)c1ccc(C)cc1 | -1.6% | -7.9% | 11.4% | 21.2µM* | -1.0% | 18.1%
CNc1cccccc1=S | 10µM* | 11.2µM* | -19.3% | ? | 2.4% | 3.55µM*
CC1(C(=O)NCCc2ccccc2)Cc2c(-c3cccc(C(F)(F)F)c3)ccnc2O1 (stereo not given) | nt | nt | nt | 1.7% | nt | nt
CCc1cc(-c2oncc2-c2ccc(OC)cc2)c(O)cc1OC | nt | nt | nt | nt | -21.8% | nt
COc1ccc(C(=O)Nc2ccc(NC(=O)c3ccco3)cc2)cc1 | -0.5% | -8.5% | 125.7% | -9.5% | -7.1% | 10.0%
Cc1nc2ccccc2n1CCc1nc2c3ccccc3nc(SCc3cccc(F)c3)n2n1 | 0.6% | -8.3% | 37.1% | nt | nt | -0.4%[59 µM]
Clc1ccc(OCCn2ccnc2)cc1Cl | 50.1µM* | 5.62µM* | ? | -20.3% | -24.4% | nt
O=C(NCc1ccncc1)C12CC3CC(CC(C3)C1)C2 | 2.1% | -15.4% | 15.2% | -3.4% | -3.2% | 6.4%[59 µM]
CCCNC(=S)N(Cc1ccccc1)Cc1nc2ccccc2c(=O)[nH]1 | -6.7% | -17.0% | 9.0% | -4.9% | -1.2% | 7.08µM*

Bioassay records (PubChem BioAssay)
